Eight compounds from PubChem BioAssay (Tox21) can be followed below.

A number with no mark means an inactive call. Results filed as inconclusive are left out. Active and inactive are the calls of the source. Unless noted, the call rests on the fitted dose curve; in most records, active means well fitted curve in the direction sought with a large enough effect in the repeat runs; inconclusive means weak or mixed curves; inactive means no such curve, though single readings can be large; an effect the other way counts as inactive or inconclusive.

A short description of experiment [1]: qHTS assay to identify small molecule agonists of H2AX (AID 1224845; active means well fitted activation curve with a large enough effect in the signal ratio in the repeat runs, not every such curve was filed as active; the % refers to the signal ratio). In a few lines:
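Wild-type CHO-K1 cells plated overnight, then exposed 3 hr at 37C to compounds at 15 concentrations (0.76% DMSO). Lysed, then HTRF anti-pH2AX(S139)-cryptate/anti-H2AX-d2 detection after 24 hr at room temperature; emissions 665 and 620 nm.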

Experiment [2] can be described thus: qHTS assay to identify small molecule agonists of the hypoxia (HIF-1) signaling pathway (AID 1224846; active means well fitted activation curve with a large enough effect in the signal ratio in the repeat runs, not every such curve was filed as active; the % refers to the signal ratio). The essentials:
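Reporter induction in HRE-bla ME-180 cells is taken as agonism: cells sit 5 hrs after plating, receive compounds or DMSO only, incubate 17 hrs at 37C under 5% CO2, and are loaded with CCF4-AM for beta-lactamase FRET measurement.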
On the technique in general: qHTS replaces the single test concentration by a dilution series.

Experiment [3] is described as follows: qHTS assay to identify small molecule agonists of H2AX - cell viability counter screen (AID 1224847; calls by dose curve; further: top concentration of the series differs between compounds; nearly all actives have a fitted effect of over 30% in size). In a few lines:
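Wild-type CHO-K1 cells (10% FBS medium) were plated overnight at 37C, exposed to compounds at 15 concentrations for 3 hr at 37C (0.76% DMSO final), and viability was read as CellTiter-Glo luminescence after 30 min at room temperature.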

Experiment [4] can be described thus: qHTS assay to identify small molecule agonists of the estrogen related receptor (ERR) signaling pathway from Tox21 library (AID 1224849; calls by dose curve; further: nearly all actives have a fitted effect of over 15% in size). The following applies: ERR reporter cell line, ONE-Glo luciferase, 18 h; at 92.4 µM (top of the series) unless noted. In a few lines:
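Tox21 compounds tested for ERR agonism in an NTP reporter cell line: 18 h treatment at 37 C, then ONE-Glo luminescence.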

A short description of experiment [5]: qHTS RealTime-Glo MT Cell Viability Assay in HepG2 cells - 24 hour (AID 1224867). Further: nearly all actives have a fitted effect of over 50% in size. In a few lines: (§1)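 Compound treatment began 5 h after plating HepG2 cells (600/well) with NanoLuc luciferase and prosubstrate. Plates stayed at 37 C for 40 h; luminescence was captured at six time points, 0 h through 40 h.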
The nature of experiment [6]: qHTS RealTime-Glo MT Cell Viability Assay in HEK293 cells - 32 hour (AID 1224868). Further: nearly all actives have a fitted effect of over 50% in size. Further: potency means the concentration at half of the fitted maximal effect. On activity change, negative = cytotoxic: top concentration of the series differs between compounds. In a few lines: (§2)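 Quantitative high-throughput screen of the Tox21 10K library in HEK293: cells and RealTime-Glo reagents plated together, compound added at 5 h, luminescence monitored through 40 h at 37 C.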
Experiment [7] can be described thus: A CellTox Green Cytotoxicity Assay to monitor cytotoxicity in HEK293 cells - 0 hour (AID 1224869). Further: nearly all actives have a fitted effect of over 50% in size. In a few lines: (§3)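 Tox21 screen in HEK293: membrane-impermeant cyanine dye fluoresces on binding dead-cell DNA; compound pinned 5 h post-seeding, plates held at 37 C, signal read repeatedly through 40 h.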
The nature of experiment [8]: qHTS RealTime-Glo MT Cell Viability Assay in HepG2 cells - 40 hour (AID 1224870). Further: nearly all actives have a fitted effect of over 50% in size. In a few lines:
(§4)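 HepG2 cells mixed with RealTime-Glo MT reagents (NanoLuc plus cell-permeant prosubstrate) were seeded at 600 cells/well, incubated 5 h at 37 C/5% CO2, then pinned with compounds in DMSO; nonlytic luminescence tracked viability during 40 h treatment.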

A short description of experiment [9]: qHTS RealTime-Glo MT Cell Viability Assay in HEK293 cells - 16 hour (AID 1224872). In a few lines:
as §2

The nature of experiment [10]: qHTS RealTime-Glo MT Cell Viability Assay in HepG2 cells - 8 hour (AID 1224873). Further: nearly all actives have a fitted effect of over 55% in size. The essentials: as §4
Experiment [11] can be described thus: qHTS RealTime-Glo MT Cell Viability Assay in HEK293 cells - 40 hour (AID 1224874). Further: nearly all actives have a fitted effect of over 50% in size. Further: potency means the concentration at half of the fitted maximal effect. Particulars: RealTime-Glo luminescence; max response: hits give low values. In a few lines: (§5)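 HEK293 + NanoLuc + prosubstrate, 600 cells/well; 5 h, 37 C/5% CO2; compound 23 nL in DMSO by pintool; 37 C; luminescence read at 0, 8, 16, 24, 32 and 40 h time points.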
Experiment [12] can be described thus: A CellTox Green Cytotoxicity Assay to monitor cytotoxicity in HEK293 cells - 24 hour (AID 1224875). Further: nearly all actives have a fitted effect of over 45% in size. The essentials:
as §3

Experiment [13] can be described thus: A CellTox Green Cytotoxicity Assay to monitor cytotoxicity in HepG2 cells - 16 hour (AID 1224876). Further: nearly all actives have a fitted effect of over 45% in size. In a few lines: (§6)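 Measurements at 0, 8, 16, 24, 32 and 40 h of treatment captured CellTox Green fluorescence in HepG2 cells that had been co-plated with reagent and preincubated 5 h at 37 C/5% CO2.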
Experiment [14] in a line: qHTS RealTime-Glo MT Cell Viability Assay in HepG2 cells - 32 hour (AID 1224877). Further: nearly all actives have a fitted effect of over 55% in size. The essentials: as §1
Experiment [15] can be described thus: A CellTox Green Cytotoxicity Assay to monitor cytotoxicity in HepG2 cells - 24 hour (AID 1224878). Further: nearly all actives have a fitted effect of over 45% in size. In a few lines:
as §6

The nature of experiment [16]: A CellTox Green Cytotoxicity Assay to monitor cytotoxicity in HepG2 cells - 40 hour (AID 1224879). Further: nearly all actives have a fitted effect of over 40% in size. In a few lines:
as §6

Experiment [17] can be described thus: A CellTox Green Cytotoxicity Assay to monitor cytotoxicity in HEK293 cells - 32 hour (AID 1224881). Further: nearly all actives have a fitted effect of over 40% in size. In a few lines: as §3
Experiment [18] can be described thus: A CellTox Green Cytotoxicity Assay to monitor cytotoxicity in HEK293 cells - 40 hour (AID 1224871). Further: nearly all actives have a fitted effect of over 45% in size. In a few lines:
as §3

Experiment [19] is described as follows: qHTS RealTime-Glo MT Cell Viability Assay in HEK293 cells - 0 hour (AID 1224880). In a few lines: as §5
On the % scale 0 is the no-effect control and ±100 the full control effect.

Take `CCCCOC(=O)/C=C\C(=O)OCCCC`: the Potency entry in [1], in experiment [3], in experiment [5], in experiment [6], in [7] and in [8] was “inactive” each time. In addition, the Potency result in experiment [9], in experiment [10], in experiment [12], in experiment [13], in experiment [14] and in [15] was “inactive” in each case. The Potency result in [16] and in experiment [17] was “inactive” in each case. Moreover, in experiment [2], the call was inactive. In addition, in experiment [4], the activity change, positive = activation is -7.95%. In experiment [11], the max response was -0.0674%.
Turning to `CCN(CCO)CCCC(C)Nc1ccnc2cc(Cl)ccc12` (stereo not given), the activation (H2AX phosphorylation) in experiment [1] was -1.66% [at 14 µM]. In experiment [2], the activation was 0.22% [at 7.01 µM]. Further, the activity change, negative = cytotoxicity is 1.55% [at 14 µM] in experiment [3], 2.56% [at 6.97 µM] in experiment [5], 2.31% [at 6.97 µM] in experiment [9] and 3.38% [at 6.97 µM] in experiment [19]. Also, the activity change, negative = cytotoxic in experiment [6] is 2.9% [at 6.97 µM]; in experiment [8] it was 0.0181% [at 6.97 µM]; in experiment [14], 2.34% [at 6.97 µM]. The cytotoxicity was -2.9% [at 6.97 µM] in experiment [7] and 14.8% [at 6.97 µM] in experiment [15]. The cytotoxicity increase in experiment [18] was -1.39% [at 6.97 µM]; in [16], 10.5% [at 6.97 µM]; in [17], -1.54% [at 6.97 µM]. Moreover, in [10], the viability change, negative = cytotoxic was 4.72% [at 6.97 µM]. Moreover, in [11], the max response was -1.22%. The activity change in experiment [12] was -1.16% [at 6.97 µM, hits give high values].
Take `CCCCCC/C=C/C=O`: the Potency result in experiment [1], in [3], in experiment [5], in experiment [6], in experiment [7] and in experiment [8] was “inactive” each time. Moreover, the Potency entry in experiment [10], in experiment [12], in experiment [14] and in experiment [17] was “inactive” each time. Besides, in [2], the compound was classed as inactive. In addition, in experiment [4], the activity change, positive = activation was 2.49%. Further, the max response in experiment [11] is 35.7%.
With `CN1CCC(OC(c2ccccc2)c2ccccc2)CC1`, the Potency result in [1], in [3], in [5], in experiment [6], in experiment [7] and in experiment [8] was “inactive” throughout. The Potency entry in [18], in experiment [9], in [10], in experiment [12], in experiment [13] and in experiment [14] was “inactive” each time. The Potency result in experiment [15], in experiment [16], in experiment [19] and in [17] was “inactive” throughout. Besides, the compound was classed as inactive in [2]. Also, in experiment [11], the max response was -5.84%.
Turning to `C[C@@H](C1=C(CCN(C)C)Cc2ccccc21)c1ccccn1`, the Potency entry in experiment [1], in experiment [3], in experiment [5], in experiment [6], in experiment [7] and in [8] was “inactive” in each case. Moreover, the Potency entry in experiment [18], in experiment [9], in [10], in [12], in experiment [13] and in [14] was “inactive” in each case. Moreover, the Potency entry in [15], in experiment [19] and in [17] was “inactive” in each case. The compound was called inactive in experiment [2]. Also, in [11], the max response was -16.8%.
With `c1ccc(OCc2ccc(CCCN3CCOCC3)cc2)cc1`, the Potency result in experiment [1], in experiment [3], in experiment [5], in experiment [7], in [8] and in experiment [10] was “inactive” throughout. The Potency entry in [12], in [14], in experiment [19] and in experiment [17] was “inactive” throughout. For the same compound, the compound was called inactive in experiment [2]. Further, in [4], the activity change, positive = activation is -24.5% [at 42.5 µM]. Further, the Potency in experiment [6] was 19 µM (active); in [11], 21.3 µM (active).
As for `CC(C)CCCCCCOC(=O)c1ccc(C(=O)OCCCCCCC(C)C)c(C(=O)OCCCCCCC(C)C)c1`, the Potency entry in experiment [1], in experiment [3], in [5], in experiment [6], in experiment [7] and in experiment [8] was “inactive” throughout. Besides, the Potency entry in experiment [18], in experiment [9], in experiment [10], in experiment [12], in experiment [14] and in experiment [15] was “inactive” each time. Further, the Potency result in [16], in experiment [19] and in [17] was “inactive” in each case. Besides, the call in experiment [2] was inactive. In addition, the max response in experiment [11] was -0.306%.
For the compound `CCOc1cc(OCC)c(C(=O)CCC(=O)O)cc1OCC`, the Potency entry in experiment [1], in [3], in experiment [5], in experiment [6], in experiment [7] and in experiment [8] was “inactive” throughout. Further, the Potency entry in experiment [18], in experiment [9], in [10], in experiment [12], in experiment [13] and in [14] was “inactive” throughout. The Potency entry in experiment [15], in experiment [16] and in [17] was “inactive” each time. The result in experiment [2] was inactive. Moreover, in experiment [11], the max response is 3.3%.
